Test systems include T-47D breast; BT-549 breast; MDA-MB-435 melanoma; SW-620 colon; HCT-116 colon; HCC-2998 colon; KM12 colon.
Common to all, as to experiment: NCI-60 one-dose screen, 48 h (100 = growth as untreated, 0 = no growth, -100 = all killed)
Another assay concerns MCF7 breast. To be noted: 10 µM.

Values joined by “and” are separate entries in the source; they are usually repeats but may differ in a detail not shown here. Equal entries are not always repeated. This is part of a sample that, as a whole, favours compounds with a hit. Of some 83,000 tested, about 20% had one in any assay.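 Growth was measured after 48 h exposure to one concentration of compound in 96-well plates. Values under 10 count as active.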 Active and inactive are the calls of the source.

Among the data in PubChem BioAssay (NCI) are growth values, retold here.

As for `O=C(O)c1c(Cl)c(Cl)c(Cl)c(Cl)c1-c1c2cc(I)c(=O)c(I)c-2oc2c(I)c(O)c(I)cc12`, the growth with T-47D breast (10 µM) is 110% (inactive) and 85.9% (inactive) and 95.8% (inactive); in the assay on T-47D breast (100 µM), -47.8% (active); in the assay on BT-549 breast (10 µM) it was 108% (inactive) and 117% (inactive) and 43.5% (inactive); in the assay with BT-549 breast (100 µM) it was -47.5% (active); in the assay on MDA-MB-435 melanoma (10 µM), 104% (inactive) and 113% (inactive) and 110% (inactive); in the assay on MDA-MB-435 melanoma (100 µM), 69% (inactive). Further, the growth in the assay on SW-620 colon (10 µM) was 107% (inactive) and 140% (inactive) and 109% (inactive); in the assay with SW-620 colon (100 µM), 13.7% (inactive); in the assay with HCT-116 colon (10 µM), 106% (inactive) and 103% (inactive) and 114% (inactive); in the assay on HCT-116 colon (100 µM), 0.594% (active); with HCC-2998 colon (10 µM), 110% (inactive) and 106% (inactive) and 113% (inactive); with HCC-2998 colon (100 µM), -7.72% (active). Besides, the growth with KM12 colon (10 µM) is 102% (inactive) and 99.9% (inactive) and 104% (inactive); in the assay with KM12 colon (100 µM), 67.9% (inactive).

`O=C(Nc1cccc(Br)c1)Oc1cccc2cccnc12`: the growth is 92% (inactive) in the assay with T-47D breast (10 µM); 2.98% (active) in the assay with T-47D breast (100 µM); 90.5% (inactive) in the assay on BT-549 breast (10 µM); 12.7% (inactive) with BT-549 breast (100 µM); 98.2% (inactive) in the assay with MDA-MB-435 melanoma (10 µM); 43.1% (inactive) in the assay on MDA-MB-435 melanoma (100 µM). Also, the growth in the assay on SW-620 colon (10 µM) is 106% (inactive); in the assay with SW-620 colon (100 µM) it was 25% (inactive); with HCT-116 colon (10 µM) it was 92.7% (inactive); with HCT-116 colon (100 µM), 1.93% (active); with HCC-2998 colon (10 µM) it was 98.2% (inactive); in the assay with HCC-2998 colon (100 µM) it was 59.9% (inactive). The values for the growth with KM12 colon (10 µM) and in the assay with KM12 colon (100 µM) were 110% (inactive) and 40.1% (inactive), respectively.

Regarding `CNc1ccc(N)cc1`, the growth in the assay with T-47D breast (10 µM unless noted) is 119% (inactive); in the assay with BT-549 breast (10 µM unless noted), 87.6% (inactive); in the assay on MDA-MB-435 melanoma (10 µM unless noted) it was 96.2% (inactive); in the assay on SW-620 colon (10 µM unless noted), 104% (inactive); with MCF7 breast, 96.3% (inactive); in the assay on HCT-116 colon (10 µM unless noted) it was 107% (inactive). The growth in the assay on HCC-2998 colon (10 µM unless noted) was 100% (inactive); with KM12 colon (10 µM unless noted), 107% (inactive).

Consider `NC(=O)/C=C/C(=O)c1c(Cl)cccc1Cl`, for which the growth with T-47D breast (10 µM unless noted) is -62.4% (active); in the assay on BT-549 breast (10 µM unless noted), -42.4% (active); in the assay on MDA-MB-435 melanoma (10 µM unless noted), -68% (active); with SW-620 colon (10 µM unless noted), -71% (active); in the assay with MCF7 breast, -68.9% (active); in the assay with HCT-116 colon (10 µM unless noted), -100% (active). For the same molecule, the growth with HCC-2998 colon (10 µM unless noted) is -98.6% (active); with KM12 colon (10 µM unless noted), -51.4% (active).

In the case of `CCCCCCCCCCCCCCCCCCOP(=O)([O-])OC1CC[N+](C)(C)CC1`, the growth with T-47D breast (10 µM unless noted) was -18.4% (active) and 2.5% (active); with BT-549 breast (10 µM unless noted) it was 24.3% (inactive) and -14.9% (active); with MDA-MB-435 melanoma (10 µM unless noted), 15.8% (inactive) and -67.3% (active); with SW-620 colon (10 µM unless noted) it was 46.3% (inactive) and 25% (inactive); with MCF7 breast, 38.5% (inactive) and 18.4% (inactive); in the assay on HCT-116 colon (10 µM unless noted), 19.5% (inactive) and -41.9% (active). The growth in the assay with HCC-2998 colon (10 µM unless noted) was 5.08% (active) and -75.7% (active); in the assay on KM12 colon (10 µM unless noted), -44.2% (active) and -95.1% (active).

Turning to `CCC(CC)COC(=O)c1ccc(O)c(O)c1`, the growth is 43.6% (inactive) in the assay with T-47D breast (10 µM unless noted); 50% (inactive) in the assay with BT-549 breast (10 µM unless noted); 69.8% (inactive) in the assay on MDA-MB-435 melanoma (10 µM unless noted); 80.5% (inactive) in the assay on SW-620 colon (10 µM unless noted); 97.5% (inactive) with MCF7 breast; 72.6% (inactive) with HCT-116 colon (10 µM unless noted). Moreover, the growth was 84.4% (inactive) in the assay on HCC-2998 colon (10 µM unless noted) and 61.3% (inactive) in the assay on KM12 colon (10 µM unless noted).

Turning to `N#CSCC(=O)c1ccc(Cl)cc1`, the growth in the assay with T-47D breast (10 µM unless noted) is 71.4% (inactive); in the assay with BT-549 breast (10 µM unless noted), 43.7% (inactive); with MDA-MB-435 melanoma (10 µM unless noted), 15.8% (inactive); in the assay on SW-620 colon (10 µM unless noted), 22.7% (inactive); with MCF7 breast, 10.7% (inactive); with HCT-116 colon (10 µM unless noted), -16.3% (active). Moreover, the growth in the assay on HCC-2998 colon (10 µM unless noted) was -19.5% (active); with KM12 colon (10 µM unless noted), 14.7% (inactive).

With `CCN(CC)CCOc1ccc(-c2nc3cc(Cl)ccc3s2)cc1`, the growth with T-47D breast (10 µM unless noted) was 22% (inactive); in the assay with BT-549 breast (10 µM unless noted), 68% (inactive); in the assay with MDA-MB-435 melanoma (10 µM unless noted), -51.1% (active); with SW-620 colon (10 µM unless noted), -52.9% (active); with MCF7 breast it was 9.23% (active); in the assay with HCT-116 colon (10 µM unless noted), -69.3% (active). Besides, the results for the growth in the assay with HCC-2998 colon (10 µM unless noted) and in the assay on KM12 colon (10 µM unless noted) were -97.2% (active) and -99.2% (active), respectively.

As to `O=Nc1ccccc1N=O`, the growth in the assay with T-47D breast (10 µM unless noted) is 94.3% (inactive); with BT-549 breast (10 µM unless noted), 92.7% (inactive); in the assay on MDA-MB-435 melanoma (10 µM unless noted) it was 87.3% (inactive); in the assay on SW-620 colon (10 µM unless noted), 77.5% (inactive); in the assay with MCF7 breast, 65.1% (inactive); in the assay on HCT-116 colon (10 µM unless noted) it was 92.8% (inactive). Further, the growth is 93.9% (inactive) in the assay on HCC-2998 colon (10 µM unless noted) and 91.3% (inactive) with KM12 colon (10 µM unless noted).

On to `Cn1c2c(c3ccccc31)CCN1C[C@@H]3CCCC[C@H]3C[C@@H]21`, for which the growth in the assay on T-47D breast (10 µM unless noted) was 32.9% (inactive); with BT-549 breast (10 µM unless noted), 22.5% (inactive); in the assay with MDA-MB-435 melanoma (10 µM unless noted), -53.4% (active); with SW-620 colon (10 µM unless noted), 13.5% (inactive); in the assay on MCF7 breast, 13.9% (inactive); with HCT-116 colon (10 µM unless noted), -10.1% (active). The growth in the assay with HCC-2998 colon (10 µM unless noted) was -4.34% (active); with KM12 colon (10 µM unless noted) it was -32.3% (active).

Take `CCCCCCCCCCCCCCCCN(CC)CC`: the growth in the assay on T-47D breast (10 µM unless noted) was 2.05% (active); with BT-549 breast (10 µM unless noted), -36.8% (active); with MDA-MB-435 melanoma (10 µM unless noted) it was -80.8% (active); with SW-620 colon (10 µM unless noted), -69.1% (active); with MCF7 breast, -68.6% (active); in the assay with HCT-116 colon (10 µM unless noted), -52.5% (active). For the same molecule, the growth in the assay on HCC-2998 colon (10 µM unless noted) is -97.1% (active); with KM12 colon (10 µM unless noted) it was -57% (active).

`CCOC(=O)/C(=C\c1ccc(-c2ccccc2)cc1)C(C)=O`: the growth in the assay with T-47D breast (10 µM unless noted) is 105% (inactive); in the assay on BT-549 breast (10 µM unless noted), 98.8% (inactive); in the assay with MDA-MB-435 melanoma (10 µM unless noted), 98.9% (inactive); in the assay on SW-620 colon (10 µM unless noted), 101% (inactive); with MCF7 breast it was 93.3% (inactive); in the assay with HCT-116 colon (10 µM unless noted), 103% (inactive). Besides, the growth is 95.2% (inactive) in the assay on HCC-2998 colon (10 µM unless noted) and 104% (inactive) in the assay on KM12 colon (10 µM unless noted).

As for `COc1ccc(N=N/N=c2\sc3cc(OC)ccc3n2C)cc1`, the growth in the assay on T-47D breast (10 µM unless noted) was 83.6% (inactive); with BT-549 breast (10 µM unless noted) it was 95.5% (inactive); with MDA-MB-435 melanoma (10 µM unless noted) it was 104% (inactive); with SW-620 colon (10 µM unless noted) it was 102% (inactive); in the assay with MCF7 breast it was 78.9% (inactive); in the assay on HCT-116 colon (10 µM unless noted) it was 95.8% (inactive). Further, the growth was 102% (inactive) in the assay on HCC-2998 colon (10 µM unless noted) and 95% (inactive) in the assay on KM12 colon (10 µM unless noted).
